{
  "source": "the supplement of paper PMC10981050",
  "note": "Values joined by “and” are separate entries in the source; they are usually repeats but may differ in a detail not shown here. Identical values can stand only once. Counter-ions that a name gives are not always drawn.",
  "data": [
    {"system": "K562", "test": "cell viability relative to vehicle control; higher = less cytotoxic", "conditions": "10 µM; SRSF2 genotype: SRSF2 P95H/wt", "procedure,_shortened": "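Screening covered the Selleck bioactive, kinase and epigenetic probe libraries, less identity-inconsistent compounds, on CRISPR-edited mutant clones and isogenic wild-type clones of four leukaemia lines. Cells, at 2000 per well in 50 µL medium, received a single 10 µM acoustically dispensed dose. After 48 h the supernatant was removed and CellTiter-Glo luminescence was read. Viability was analysed in Genedata Screener as percent of the on-plate vehicle control.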", "values": [
      {"molecule": "CN1CCN2c3ncccc3Cc3ccccc3C2C1", "note": "(stereo not drawn) [Mirtazapine (Remeron, Avanza)]", "cell viability": "101% and 92.3%"},
      {"molecule": "NCCCCCN", "note": "[Cadaverine]", "cell viability": "104% and 94%"},
      {"molecule": "CCN1CCN(Cc2ccc(C(=O)Nc3ccc(C)c(Oc4ccc5c(c4)CC(=O)N5)c3)cc2C(F)(F)F)CC1", "cell viability": "4.41% and 19.5%"},
      {"molecule": "O=C(O)c1cc(C(=O)O)c2c(n1)C(=O)C(=O)c1cc(C(=O)O)[nH]c1-2", "note": "[Pyrroloquinoline Quinone Disodium Salt]", "cell viability": "101% and 95.6%"},
      {"molecule": "CC(C)C(=O)Nc1ccc([N+](=O)[O-])c(C(F)(F)F)c1", "note": "[Flutamide (Eulexin)]", "cell viability": "92.3% and 90.8%"},
      {"molecule": "O=C(Cc1ccccc1)Nc1nnc(CCSCCc2nnc(NC(=O)Cc3ccccc3)s2)s1", "cell viability": "81.3% and 83.7%"},
      {"molecule": "CCn1nc(C2CCN(C(=O)CCO)CC2)nc1-c1cnc(N)c(-c2nnc(C(C)(C)C)o2)n1", "cell viability": "97.5% and 109%"},
      {"molecule": "OC[C@H]1O[C@@H](Oc2cc(O)cc(/C=C/c3ccc(O[C@@H]4O[C@H](CO)[C@@H](O)[C@H](O)[C@H]4O)cc3O)c2)[C@H](O)[C@@H](O)[C@@H]1O", "note": "[Mulberroside A]", "cell viability": "94.5% and 95.1%"},
      {"molecule": "O=C(C[S+]([O-])Cc1ccco1)NC/C=C\\COc1cc(CN2CCCCC2)ccn1", "note": "(stereo not drawn) [Lafutidine]", "cell viability": "104% and 105%"},
      {"molecule": "Cn1cc(CNCC2CCN(c3ncc(C(=O)NO)cn3)CC2)c2ccccc21", "cell viability": "1.34% and 13.5%"},
      {"molecule": "NC(=O)c1ccc(I)c([N+](=O)[O-])c1", "note": "[Iniparib (BSI-201)]", "cell viability": "101% and 102%"},
      {"molecule": "COc1cc(C=O)ccc1OC(C)=O", "note": "[Acetylvanillin]", "cell viability": "99.2% and 99.9%"},
      {"molecule": "C=CS(=O)(=O)NC1CCN(C(=O)CNc2cc(I)c(Cl)cc2OC)CC1", "note": "[K-Ras(G12C) inhibitor 9]", "cell viability": "22.4% and 31%"}
    ]}
  ]
}
